High-throughput results from PubChem BioAssay.
PLCg1 inh: blocks human PLC-gamma1 enzyme activity | P19174 | AID 720700 | 370,000 compounds, 0.84% hits | purified PLC-gamma1, fluorogenic substrate, fluorescence | inhibition, % at 12.2 µM; in the data active = inhibition above about 9.5%
MsrA inhibitor: inhibitors of bovine MsrA; inhibition, % at 15.5 µM; 360,000 compounds, 0.75% hits; purified bovine MsrA, absorbance read-out; AID 651718; in the data active = inhibition above about 4.5%;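 also: 0% = vehicle wells with enzyme and 100% = reference inhibitor wells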
PLC-beta3 inh: blocks human PLC-beta3 enzyme activity | Purified PLC-beta3, fluorogenic substrate, fluorescence | inhibition, % at 12.2 µM | 370,000 compounds, 0.18% hits;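 also: 0% = median of compound wells on plate and 100% = full blocker control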
Target sequence (Q01970 whole entry, looked up): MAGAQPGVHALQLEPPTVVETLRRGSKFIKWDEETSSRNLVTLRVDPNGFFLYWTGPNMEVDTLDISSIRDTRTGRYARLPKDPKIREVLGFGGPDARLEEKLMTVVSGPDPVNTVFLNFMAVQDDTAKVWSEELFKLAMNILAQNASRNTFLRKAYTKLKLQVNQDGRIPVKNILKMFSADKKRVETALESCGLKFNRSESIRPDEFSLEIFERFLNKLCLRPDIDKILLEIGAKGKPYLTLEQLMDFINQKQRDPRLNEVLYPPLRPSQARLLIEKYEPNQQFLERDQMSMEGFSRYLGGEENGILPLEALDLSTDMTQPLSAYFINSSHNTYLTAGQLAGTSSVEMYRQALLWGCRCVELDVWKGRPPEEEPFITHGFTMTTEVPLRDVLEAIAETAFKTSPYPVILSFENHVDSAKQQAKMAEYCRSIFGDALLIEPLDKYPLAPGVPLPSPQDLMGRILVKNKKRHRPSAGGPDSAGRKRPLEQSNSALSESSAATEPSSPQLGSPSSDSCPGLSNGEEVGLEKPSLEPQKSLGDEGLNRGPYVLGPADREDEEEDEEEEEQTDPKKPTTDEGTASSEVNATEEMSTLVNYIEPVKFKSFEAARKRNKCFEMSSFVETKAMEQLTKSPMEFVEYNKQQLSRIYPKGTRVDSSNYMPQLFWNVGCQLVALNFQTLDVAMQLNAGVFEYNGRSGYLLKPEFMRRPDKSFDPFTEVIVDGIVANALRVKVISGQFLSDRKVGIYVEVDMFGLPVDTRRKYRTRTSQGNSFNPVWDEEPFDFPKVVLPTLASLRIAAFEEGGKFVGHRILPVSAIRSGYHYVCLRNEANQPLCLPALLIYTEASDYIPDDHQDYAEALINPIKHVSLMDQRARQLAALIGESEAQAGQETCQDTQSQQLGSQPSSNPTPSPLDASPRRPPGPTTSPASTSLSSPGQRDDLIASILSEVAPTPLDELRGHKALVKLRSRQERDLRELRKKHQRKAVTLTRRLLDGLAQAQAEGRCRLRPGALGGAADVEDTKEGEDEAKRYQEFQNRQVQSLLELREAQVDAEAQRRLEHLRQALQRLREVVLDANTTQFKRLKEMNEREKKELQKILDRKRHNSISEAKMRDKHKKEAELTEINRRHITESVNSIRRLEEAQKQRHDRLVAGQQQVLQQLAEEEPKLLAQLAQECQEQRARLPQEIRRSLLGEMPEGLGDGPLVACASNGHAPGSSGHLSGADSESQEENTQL
MsrA act: activators of bovine methionine sulfoxide reductase A; 360,000 compounds, 0.3% hits; activation, % at 10.6 µM; purified bovine MsrA, absorbance read-out; AID 602163; in the data active = activation above about 7.5%;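 also: 0% = vehicle and 100% = reference activator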
PLCgamma1 ctr: PLC-gamma1 inhibition, counter-screen for PLC-beta3 hits; shares compounds with PLCg1 inh; purified PLC-gamma1, fluorogenic substrate, fluorescence; inhibition, % at 12.3 µM; 3,300 compounds, 3.1% hits; in the data active = inhibition above about 9.5%
PLCb3 confirm: confirmation of human PLC-beta3 inhibitors. shares compounds with PLCg1 inh. purified PLC-beta3, fluorogenic substrate fluorescence. inhibition, % at 12.3 µM. 3,300 compounds, 1% hits
Numbers without * were called inactive; . = not tested or not shown. Rows were chosen to be rich in hits. Some 1.9% of all compounds tested hit in one or more screens of this group. Rule as the data show it, unless noted: active = inhibition above about 11%; inactive = the rest.

SMILES	PLCg1 inh	MsrA inhibitor	PLC-beta3 inh	MsrA act	PLCgamma1 ctr	PLCb3 confirm
O=C(Nc1ccc(Cl)c(C(F)(F)F)c1)C1Cc2c(-c3ccc4c(c3)OCO4)ccnc2O1 (stereo unspecified)	-8	0	-7	4	.	.
CCc1nc(SCC(=O)NCc2ccc(F)cc2)c2c(=O)n(C)c(=O)n(C)c2n1	46*	-1	3	-1	-9	-4
O=C(Nc1ccc(Br)cc1)C1CCCN1S(=O)(=O)c1cccs1 (stereo unspecified)	9.8*	0	2	-5	-6	-4
CCc1nc2ccc(C(=O)NCc3ccc(OC)cc3)cn2c1N(CCC(C)C)CCN(C)C	-6	-2	-5	-3	.	.
Cc1cccc(N(C)C(=O)C2CCCN2S(=O)(=O)c2cccc3nsnc23)c1 (stereo unspecified)	10*	1	10	-8	-5	0
CCOC(=O)CSc1nc2ccccc2n1CC(=O)NC(C)(C)C	2	-1	-1	-2	.	.
COCOc1cccc(CN2CCC2(C)C(=O)Nc2ccc(C)c(O)c2)c1 (stereo unspecified)	2	0	-6	1	.	.
CC(=O)Nc1ccc(S(=O)(=O)c2ccc(C)cc2)cc1	10*	2	-5	-3	-7	-4
C=CCC[C@@H](Cc1ccc(F)cc1)C(=O)OC[C@@H](NC(=O)[C@@H](CC=C)CC(=O)N(CCO)Cc1ccccc1)c1ccccc1	14*	1	7	0	-7	-5
O=C1CCCC(O)=C1N=Nc1ccc(C(=O)O)cc1	13*	0	2	-1	8	7
Cc1ccc(F)cc1NC(=O)CCOc1ccccc1	11*	0	11*	1	5	4
COc1ccc(NC(=O)CCCCCN2C(=O)CCC2=O)cc1Cl	-1	0	5	0	.	.
COc1ccc(NC2CCCN(C(=O)CCc3cn[nH]c3)C2)cc1 (stereo unspecified)	10*	1	-9	-2	-3	3
COC(=O)[C@]12C[C@H](CC(=O)NCc3cccs3)C(=O)N(Cc3ccccc3)C1=C[C@H](COCc1ccccc1)O[C@@H]2C	1	.	0	.	.	.
CC1CCN(CCOCCOc2ccc(Cl)cc2Br)CC1	5	0	6	-10	.	.
CCc1c(N)nc(N)nc1Nc1ccccc1Cl	11*	1	11*	-1	-20	-2
Cc1ccc(OCC(=O)Nc2cc(S(=O)(=O)N3CCCCC3)ccc2C)c([N+](=O)[O-])n1	10*	1	1	-4	-4	-1
CCOC(=O)CSc1nc2ccccc2c(=O)n1CC1CCC(C(=O)NCc2ccco2)CC1 (stereo unspecified)	10.0*	0	4	-1	-2	-4
COCCC(=O)N1CCC(Oc2ccc(C(=O)N3CCCC(OC)C3)cc2)CC1 (stereo unspecified)	4	1	12*	-11	-1	-7
Cc1cccnc1C1=NOC(Cc2ccccc2)C(=O)N1CCOc1ccc(F)cc1 (stereo unspecified)	1	-1	1	-1	.	.
Cc1cc(C)cc(NC(=O)Cc2ccc(NC3=NC4CS(=O)(=O)CC4S3)cc2)c1 (stereo unspecified)	0	0	5	-4	.	.
CCCCCC(=O)Nc1ccc(N2CCN(S(C)(=O)=O)CC2)cc1	9.7*	0	4	-1	-6	-4
Cc1nn(-c2ccccc2)c(Cl)c1C(=O)NCc1ccccc1F	-1	0	-4	-13	.	.
O=C(O)C1C(c2ccccc2)C(C(=O)N2CCOCC2)C1c1ccccc1 (stereo unspecified)	6	-1	4	2	.	.
Nc1ccc(N2CCCCC2)c2nonc12	34*	-1	-9	3	-8	-10
SMILES	PLCg1 inh	MsrA inhibitor	PLC-beta3 inh	MsrA act	PLCgamma1 ctr	PLCb3 confirm
Cc1nnc(NC(=O)c2ccncc2)s1	2	3	-1	-4	.	.
O=C(/C=C(/c1ccc(Cl)cc1)n1cncn1)c1ccccc1	7	2	11*	-1	-4	0
C=CC[C@@H]1NN2C(=O)[C@@H](C)[C@@H]3c4ccccc4C=NN3[C@@H]2c2ccccc21	-8	.	-8	.	.	.
C[C@H](CO)N1C[C@H](C)[C@@H](CN(C)C(=O)c2ccccc2)OCc2cn(nn2)CCCC1=O	4	1	11*	0	1	5
Cn1ncc2nnn(-c3ccccc3)c(=O)c21	0	0	2	-1	.	.
CC(=O)N1CCC(C(=O)Nc2ccc(S(=O)(=O)N3CCC(C)CC3)cc2)CC1	9.6*	2	0	-2	-1	0
CCn1c(COc2ccccc2C)nnc1SCC(=O)N1CCC(C)CC1	-5	1	2	-10	.	.
O=C(O)C1CCCCC1C(=O)Nc1cc(C(F)(F)F)ccc1Cl (stereo unspecified)	10.0*	2	-4	0	-3	-6
O=C(CCNc1ccc(Cl)cc1)c1cccs1	3	0	2	0	.	.
CN(C)C(=O)c1ccccc1Sc1cc(Cl)ccc1Cl	15*	0	-1	-4	-3	-1
O=C(NCC(=O)N1CCN(C(c2ccccc2)c2ccccc2)CC1)c1ccccc1F	3	0	-7	-3	.	.
O=C(OCC#CCSc1nnc(-c2cccc3ccccc23)o1)c1sccc1Cl	-6	.	-4	.	.	.
Cc1cc(N2CCN(C(=O)OC(C)(C)C)C[C@@H]2C)ccc1N1CCN(Cc2ccccc2)[C@@H](C)C1	0	1	1	.	.	.
Cc1ccc2c(c1)-c1c(cnn1CC(=O)NCCc1ccc(Cl)cc1)CO2	0	.	0	.	.	.
Cc1cccc(-n2ncc3c(N)ncnc32)c1	10*	2	12*	-10	-3	0
Cc1cc(N2CCN(CC(C)(C)O)C[C@@H]2C)ccc1N1CCN(CC(C)(C)O)[C@@H](C)C1	-1	0	-3	.	.	.
Cc1ccc(C(NC(N)=O)c2ccccc2)cc1 (stereo unspecified)	12*	0	4	-12	-8	-6
CCc1nc2c(OCc3cccc(Cl)c3)cccn2c1N(C)C(=O)c1ccco1	-1	0	1	2	.	.
CCC(NC(=O)CCCN1C(=O)COc2ccc(C)cc21)c1ccccc1 (stereo unspecified)	0	.	0	.	.	.
COC(=O)C1C(c2ccccc2)C(C(=O)N2CCOCC2)C1c1ccccc1 (stereo unspecified)	-1	0	15*	1	-2	3
COCCN1Cc2cc(C(=O)OC)c3c(c2C1=O)c1cc(OC)ccc1n3S(=O)(=O)c1ccc(C)cc1	-59	1	-69	.	.	.
N#Cc1ccccc1S(=O)(=O)N1CCN(CC(O)CN2CCOCC2)CC1 (stereo unspecified)	9.7*	1	0	-1	-4	1
